# FBPA Giardia inh – blocks Giardia fructose-bisphosphate aldolase activity; hit rate 0.71% among 290,000; purified Giardia FBPA; Potency, µM (highest dose often 59.6 µM), inactives show at the highest dose activity, negative = inhibition, most hits filed as inhibitors; A8B2U2; also: potency is read from the fitted curve at half-maximal effect; % is scaled to controls: 0 for no effect and ±100 for the full control effect; nearly all actives have a fitted effect of over 55% in size
# Target sequence (A8B2U2 whole entry, looked up): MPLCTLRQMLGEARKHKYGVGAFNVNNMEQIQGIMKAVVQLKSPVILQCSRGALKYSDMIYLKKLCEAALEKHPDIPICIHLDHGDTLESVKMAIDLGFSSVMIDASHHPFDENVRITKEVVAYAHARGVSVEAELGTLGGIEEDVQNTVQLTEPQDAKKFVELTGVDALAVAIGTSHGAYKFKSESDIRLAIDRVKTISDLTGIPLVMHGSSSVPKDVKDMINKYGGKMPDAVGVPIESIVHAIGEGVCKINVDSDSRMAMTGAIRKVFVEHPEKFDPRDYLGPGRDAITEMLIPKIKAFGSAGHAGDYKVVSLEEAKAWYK
#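 40 nM FBPA preincubated 10 min at RT with compound (up to 57.5 uM final), then substrate plus GAPDH/TPI/NAD/arsenate coupling and diaphorase/resazurin added. Fluorescence read after 20 min at RT, 525/598 nm.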
# Shiga toxin inh – blocks Shiga toxin action in Vero cells | Vero cells, Shiga toxin protein synthesis inhibition reporter | AID 2315 | hit rate 9.2% among 290,000 | inhibition, % at 38.7 µM; in the data active = inhibition mostly above about 28%, no sharp cut-off; inactive = mostly below about 43%; also: 0% is about no effect
# RE007 growth inh – less growth of the S. pombe RE007 Vpr strain | S. pombe RE007 Vpr strain, BacTiter-Glo ATP luminescence, 24 h | Potency, µM (highest dose often 92.2 µM), inactives show at the top dose activity change, negative = less growth, hits mostly inhibitors | hit rate 0.21% among 360,000 | AID 651644; active = well fitted falling curve with a large enough effect; inconclusive = small, poorly fitted or top-dose-only effect; inactive = no such curve, though single readings can be large or run the other way; also: potency is read from the fitted curve at half-maximal effect; % is scaled to controls: 0 for no effect and ±100 for the full control effect; nearly all actives have a fitted effect of over 50% in size
#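 Fission yeast strain RE007, carrying one chromosomally integrated HIV-1 vpr copy, was seeded at OD 0.01 in PMG+AL medium with 23 nL pinned compound. After 24 h at 30 °C and 99% humidity, viability was read by BacTiter-Glo luminescence.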
# LmPK inh – blocks Leishmania mexicana pyruvate kinase activity; hit rate 0.37% among 290,000; purified LmPK, Kinase-Glo ATP luminescence, 1 h; Potency, µM (series often up to 57.5 µM), for inactives: at the top dose activity change, negative = inhibition, hits mostly inhibitors; also: potency is read from the fitted curve at half-maximal effect; % is scaled to controls: 0 for no effect and ±100 for the full control effect
#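 qHTS format; LmPK 0.1 nM; substrates PEP 0.5 mM and ADP 0.1 mM. One-hour room-temperature incubation, then coupled luciferase luminescence; 0.5 nM enzyme wells mark activation.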
# TbPYK inhibitor – blocks Trypanosoma brucei pyruvate kinase; Q57TT1; TbPYK enzyme, Kinase-Glo Plus ATP luminescence, 45 min; Potency, µM (series often up to 76.8 µM), for inactives: at the top dose activity, negative = inhibition, hits mostly inhibitors; hit rate 0.12% among 410,000; AID 624173; also: potency is read from the fitted curve at half-maximal effect; % is scaled to controls: 0 for no effect and ±100 for the full control effect; nearly all actives have a fitted effect of over 50% in size
#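 Luminescence from Kinase-Glo Plus, added after a 45-minute room-temperature reaction, served as the end-point read-out. The enzyme and substrate were preincubated with compound before ADP (130 uM final) initiated turnover. Concentration-effect curves came from normalized qHTS data.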
# Cycloheximide cs – counter-screen for Shiga toxin inhibitors: cycloheximide protein synthesis inhibition. cell reporter, cycloheximide protein synthesis inhibition counterscreen. max response, %. hit rate 12% among 300,000; in the data active = max response mostly above about 13%, no sharp cut-off; inactive = mostly below about 14%; also: read at 38.3 µM for the half of the compounds with a filed dose; 0% is about no effect
# Starred values were filed as active, the others as inactive; ? = inconclusive; / = no result shown; [ ] = remark or other dose. This excerpt belongs to a sample that is enriched for hits. Unless noted, calls follow the shape of the dose curve; as a rule, active = well fitted curve in the direction sought with a large enough effect; inconclusive = small, poorly fitted or top-dose-only effect, or another doubt; inactive = no such curve, though single readings can be large; an effect the other way counts as inactive or inconclusive.
SMILES,FBPA Giardia inh,Shiga toxin inh,RE007 growth inh,LmPK inh,TbPYK inhibitor,Cycloheximide cs
Cc1nc(=S)c2ccccc2[nH]1,-12%,8,16%,4%,-14%,14
Brc1ccc(-c2csc(NNC3=NCCCCC3)n2)cc1,?,42,32%,5%,-7%,25*
O=C(Cc1ccc(Cl)cc1)NNC(=O)C(=O)NC1CCCCC1,/,/,9%,/,0%,/
CCc1ccc(S(=O)(=O)NCc2ccc3c(c2)CCN3C(=O)c2ccc(C)cc2)cc1,/,/,/,/,-6%,/
CCn1c(=O)cc(SCC(=O)Nc2ccc3c(c2)OCO3)c2ccccc21,11%,25,6%,1%,8%,9.9*
COc1cc(Cl)c(C)cc1NC(=O)C1CCCN(c2ncnc3onc(-c4ccc(F)cc4)c23)C1 (stereo not given),/,/,/,/,-7%,/
CCCCC[C@H](O)CC[C@H]1[C@H](O)CC(=O)[C@@H]1CCCCCCC(=O)O,2%,/,/,/,/,/
Cc1nc(SCc2ccc([N+](=O)[O-])cc2)n[nH]1,-20%,/,12%,12%,-4%,5.9*
Cc1ccc(NC(=O)C2CCN(S(=O)(=O)c3cccs3)CC2)cc1C,0%,23,17%,-1%,1%,1
CCOC(=O)c1c(N/N=C/c2ccncc2)n[nH]c1C,9%,50*,-12%,-15%,1%,25
CC(C)(C)c1ccc(-c2csc(NNC3=NCCCCC3)n2)cc1,?,30,3%,8%,?,20*
O=C1c2ccccc2C(Nc2ccc3c(c2)OCO3)N1Cc1ccc2c(c1)OCO2 (stereo not given),?,20,0%,-9%,?,38*
CC(C)C(=O)Nc1nnc(-c2ccco2)s1,1%,95*,2%,-4%,-5%,29*
Cn1cccc1C(=O)NC(=O)COC(=O)c1ccc(O)cc1,-2%,23,1%,3%,-1%,19
COc1cc(CNc2ccc3[nH]c(=O)[nH]c3c2)cc(Cl)c1OCC(=O)NC(C)(C)C,10µM*,-16,-15%,-4%,-20%,11
CN1CCC(=O)N(C(CSc2ccc(Br)cc2)Cc2ccccc2)CC1 (stereo not given),5%,-13,/,/,/,7
COc1ccc(C(=O)CC(=O)C(=O)Nc2cc(C)ccc2C)cc1,-8%,4,-15%,6%,-4%,-3
CCC(=O)Nc1nc2cc(OC)ccc2s1,8%,183*,-19%,-8%,9%,55*
Cc1ccc2nc(SCC(=O)N/N=C/c3ccco3)cc(C)c2c1,?,8,25%,12%,1%,1
CCOc1ccc2cc(C3CC(c4ccco4)=NN3S(=O)(=O)c3ccccc3)c(Cl)nc2c1 (stereo not given),-7%,68*,12%,0%,3%,19*
CCOc1ccc(N=C(NN)c2ccc3ccccc3n2)cc1,?,31*,-1%,1%,-24%,44*
COc1ccc(CNc2nc3c(c(=O)[nH]c(=O)n3C)n2CCCc2ccccc2)cc1,3%,-16,2%,2%,13%,3
S=C(Nc1ccc(Cl)c(Cl)c1)N1CCCC1,-13%,23,1%,4%,2%,13
O=C1CC=C2C3CC4N(CCC45c4cc(O)c(O)cc4N1C25)CC3=CCBr (stereo not given),/,/,-5%,/,2.8µM*,/
C=CCNC(=S)NNC(=O)COc1ccc2cc(Br)ccc2c1,4%,101*,3%,-2%,1%,44*
SMILES,FBPA Giardia inh,Shiga toxin inh,RE007 growth inh,LmPK inh,TbPYK inhibitor,Cycloheximide cs
COc1ccc(NC(=O)/C=C/c2ccc(F)cc2)cn1,-24%,108*,-7%,1%,2%,51*
O=C(Nc1ccc(Cl)c(S(=O)(=O)N2CCOCC2)c1)c1ccncc1,/,/,-11%,/,9%,/
Cc1ccc(-n2c(-c3ccco3)n[nH]c2=S)cc1,6%,20,7%,?,6.3µM*,-1
NC(=O)NC(CC(=O)NCc1ccc2c(c1)OCO2)c1ccccc1Cl (stereo not given),4%,-5,5%,-4%,1%,0
COc1ccc(-c2nnc(N)s2)cc1OC,/,/,-6%,/,-3%,/
COc1ccc(-c2n[nH]c(=S)n2C2CCCCC2)cc1,11%,-16,18%,4.5µM*,?,-4
COc1cc2c(cc1NC(=O)C(C)OC(=O)C1CC(=O)N(Cc3ccco3)C1)oc1ccccc12 (stereo not given),2%,73,-10%,12%,-8%,38*
CC12CCCCC1(O)[N+](=O)C1=C(CCCC1)N2[O-] (stereo not given),?,86,15%,-2%,-12%,15*
O=C(O)c1cc(-c2ccccc2)n(-c2ccc(F)cc2)n1,-8%,-2,-6%,7%,3%,-3
Cc1ccn2cc(CCNC(=O)C3CC=CCC3C(=O)O)nc2c1 (stereo not given),-1%,77*,-10%,-2%,5%,20*
CCN[C@@H]1C[C@H](C)S(=O)(=O)c2sc(S(N)(=O)=O)cc21,-6%[21.7 µM],/,/,/,-8%,/
CC(C)c1ccc(-c2nnc(N)s2)cc1,6%,54*,26%,-8%,-14%,66*
C=CCOc1ccccc1CN(C(=O)CCl)c1ccc2c(c1)OCO2,7%,49*,-8%,3%,-15%,17*
CCCOc1ccc(-c2nc(-c3ccc(N)cc3)cs2)cc1,-12%,62*,/,1%,/,68*
O=C(Nc1nnc(-c2ccco2)s1)C1CC1,5%,31*,0%,-4%,-11%,23*
COc1ccccc1CNC(=O)c1ccc(CSc2nc3ccncc3n2Cc2cccc(F)c2)cc1,/,/,/,/,0%,/
S=c1[nH]nc(Nc2ccc(Cl)cc2)s1,0%,12,-4%,-4%,?,1
Cc1cc(O)c(-c2ccnc3cc(-c4ccccc4)nn23)cc1Cl,/,/,/,/,0%,/
CC1CCCCC1NC(=S)Nc1ccc(SC(F)F)cc1 (stereo not given),0%,75*,-14%,5%,-5%,35*
COc1ccc(S(=O)(=O)N(CC(=O)Nc2ccc3c(c2)OCO3)c2ccc(C)cc2)cc1,/,/,/,/,-3%,/
O=C(Oc1ccc2c3c(c(=O)oc2c1)CCCC3)c1cccs1,0%,-11,-11%,-2%,6%,-2
Cc1ccccc1C(=O)Nc1nnc(-c2ccncc2)o1,7%,21,-7%,-8%,-9%,7
Cc1cc(C(=O)NCCc2ccccc2)ccc1[N+](=O)[O-],1%,54*,5%,10%,0%,55*
O=C(c1cc(-c2ccc3c(c2)OCO3)on1)N1CCN(c2ccccc2)CC1,7%,62*,-2%,0%,-13%,56*
O=C(N/N=C/c1ccc([N+](=O)[O-])o1)c1cc(-c2ccc(-c3ccccc3)cc2)nc2ccccc12,-5%,101*,2%,2%,3%,32*
Cc1cccc(NC(=O)N2CCCC2)c1,1%,25,-9%,-4%,3%,6
CN1/C(=C\C=Nc2ccc3ccccc3c2)C(C)(C)c2ccccc21,-5%,53,/,4%,/,47*
CCCSc1cc(OC)c(CCN)cc1OC,/,/,/,/,3%[157 µM],/
Cc1ccc(C)c(CN2C(=O)c3ccccc3S(=O)(=O)c3ccc(C(=O)N4CCCCC4)cc32)c1,/,/,/,/,-3%,/
CC(=O)c1cccc(NC(=O)c2cc(C(C)C)on2)c1,-20%,84*,-16%,5%,1%,40*

# Bioassay records (PubChem BioAssay)
